Assay results taken from PubChem BioAssay (EPA / NIEHS).
Values joined by “and” are separate entries in the source; they are usually repeats but may differ in a detail not shown here. Equal values may be shown once. Some compounds were tested as several samples or in several runs, with calls that do not always agree. Active and inactive are the calls of the source. Rule for the calls: active = hit-call score of the fitted dose curve at least 0.9, where 1 is the maximum; inactive = score below 0.9.

read-out: TIMP metallopeptidase inhibitor 1 (TIMP1), TIMP1 (gene 7076); test: BSK_MyoF_TIMP1: BioMAP Diversity Plus: MyoF Assay for TIMP metallopeptidase inhibitor 1 (TIMP1) Biomarker Activity (AID 2284269); conditions: primary human lung fibroblasts
Procedure: BSK_MyoF is a cell-based, multiplexed-readout assay that uses lung fibroblasts, […], with measurements taken at 24 hours after chemical dosing in a microplate: 96-well plate.BSK_MyoF_TIMP1 is an assay component measured in the BSK_MyoF assay. It measures TIMP-1 antibody related to regulation of gene expression using ELISA technology.Data from the assay component BSK_MyoF_TIMP1 was analyzed at the endpoint, BSK_MyoF_TIMP1, in the positive analysis fitting direction relative to DMSO as the negative control and baseline of activity. Using a type of binding reporter, gain or loss-of-signal activity can be used to understand protein changes. To generalize the intended target to other relatable targets, this assay endpoint is annotated to the 'protease' intended target family, where the subfamily is 'matrix metalloproteinase'.
The levels of cell surface (or secreted, indicated by the prefix "s") biomarker endpoints were measured by ELISA. Overt cytotoxicity to cells in confluent adherent cultures (all systems other than the BT system) was assessed by measuring total protein levels using sulforhodamine B (SRB) staining in parallel cultures at the time of biomarker measurements, indicated as SRB endpoints. For proliferation assays for adherent cell types, individual cell types are cultured at sub-confluence and relative cell numbers quantified by SRB staining at time points optimized for each system (48 h: 3C and CASM3C systems; 72 h: BT and HDF3CGF systems; 96 h: SAg system). SRB was performed by staining cells with 0.1% SRB after fixation with 10% TCA and reading wells at 560 nm.Viability and proliferation of PBMC (T cells) was quantified by Alamar Blue reduction for the SAg and BT systems. For PBMC viability (referred to as PBMC Cytotoxicity within the assay endpoint names), cells were plated (75,000/well in a 96-well plate) and then chemical samples added for 1 h before addition of activators, SEB and TSST-1 (20 ng/mL final concentration each). Cells were incubated for 90 h. Then, Alamar Blue (20 uL/well) (Invitrogen, Cat DAL1100) was added for 6 h, and the plates were read with a fluorescence microplate reader at 546/580 nm (excitation/emission). For PBMC proliferation, cells were plated and activated as above but incubated for only 16 h prior to addition of Alamar Blue. Plates were read after 6 h.

| Structure (SMILES) | outcome | AC50 |
| --- | --- | --- |
| C=C(C)C(=O)OCC(F)(F)C(F)(F)C(F)(F)C(F)(F)C(F)(F)C(F)(F)C(F)(F)F | inactive |  |
| C=CC(=O)OCC(F)(F)C(F)(F)C(F)(F)C(F)(F)C(F)(F)C(F)(F)C(F)(F)F | inactive |  |
| C=CC(=O)OCC(F)(F)C(F)(F)C(F)(F)C(F)(F)COC(=O)C=C |  | 14.1 µM (active) and 18.7 µM (active) |
| O=C(Cl)C(F)(F)C(F)(F)C(F)(F)C(F)(F)C(F)(F)C(F)(F)C(F)(F)C(F)(F)F | inactive |  |
| FC(F)(Br)C(F)(F)C(F)(F)C(F)(F)C(F)(F)C(F)(F)Br | inactive |  |
| OCC(F)(F)C(F)(F)C(F)(F)C(F)(F)C(F)(F)C(F)F | inactive |  |
| Nc1ccc([N+](=O)[O-])cc1O | inactive |  |
| COC(=O)CCC(F)(F)C(F)(F)C(F)(F)C(F)(F)F | inactive |  |
| FC(F)(F)C(F)(F)C(F)(F)C(F)(F)C(F)(F)C(F)(F)C(F)(F)C(F)(F)CCS | inactive |  |
| O[Si](c1ccccc1)(c1ccccc1)c1ccccc1 | inactive |  |
| O=C(O)C=C(C(F)(F)F)C(F)(F)F | inactive |  |
| C=CC(F)(F)C(F)(F)C(F)(F)C(F)(F)C(F)(F)C(F)(F)C(F)(F)C(F)(F)C=C | inactive |  |
| CC(CCl)OP(=O)(OC(C)CCl)OC(C)CCl (stereo not given) | inactive |  |
| FC(F)(F)C(F)(F)C(F)(F)C(F)(F)C(F)(F)C(F)(F)CCS | inactive |  |
| O=C(O)C(F)(F)C(F)(F)C(F)(F)C(F)(F)C(F)(F)C(F)(F)C(F)(F)C(F)(F)C(F)(F)C(F)F | inactive | 50.9 µM (active) |
| CCCCNc1ccccc1 | inactive |  |
| O=C(O)C(F)(F)C(F)(F)C(F)(F)C(F)(F)C(F)(F)C(F)(F)C(F)(F)C(F)(F)Cl |  | 30 µM (active) and 47.9 µM (active) |
| O=S(=O)(OCC(F)F)C(F)(F)F | inactive |  |
| CCCCCCC(C)OC(=O)CCCCC(=O)OC(C)CCCCCC (stereo not given) | inactive |  |
| O=C(O)C(F)(F)C(F)(F)C(F)(F)C(F)(F)C(F)(F)C(F)(F)C(F)(F)C(F)(F)C(F)(F)C(F)(F)C(F)(F)C(F)(F)F | inactive |  |

| Structure (SMILES) | outcome | AC50 |
| --- | --- | --- |
| FC1CC(F)(F)C(F)(F)C1(F)F (stereo not given) | inactive |  |
| OCC(F)(F)C(F)(F)C(F)(F)C(F)F | inactive |  |
| O=S(=O)(OCCOC(F)(F)F)C(F)(F)F | inactive |  |
| O=C(O)C(F)(F)C(F)(F)F | inactive |  |
| CCCCCCCCC(F)(F)C(F)(F)C(F)(F)C(F)(F)C(F)(F)C(F)(F)F | inactive |  |
| CS(C)(=O)=O | inactive |  |
| C#C[C@]1(O)CC[C@H]2[C@@H]3CCc4cc(OC)ccc4[C@H]3CC[C@@]21C | inactive |  |
| O=C(O)C(F)(F)C(F)(F)C(F)(F)C(F)(F)C(F)(F)C(F)(F)C(F)(F)C(F)(F)C(F)(F)C(F)(F)C(F)(F)C(F)(F)C(F)(F)F | inactive |  |
| C=C(C)C(=O)OCCC(F)(F)C(F)(F)C(F)(F)C(F)(F)C(F)(C(F)(F)F)C(F)(F)F | inactive |  |
| CCN(CC)c1ccc2c(C)cc(=O)oc2c1 | inactive |  |
| FC(F)(I)C(F)(F)C(F)(F)C(F)(F)I |  | 56 µM (active) and 47.7 µM (active) and 46.9 µM (active) |
| C=CC(F)(F)C(F)(F)C(F)(F)C(F)(F)C(F)(F)C(F)(F)C(F)(F)C(F)(F)F | inactive |  |
| N=C(N)C(F)(F)C(F)(F)C(F)(F)C(F)(F)C(F)(F)C(F)(F)C(F)(F)F | inactive |  |
| FC(F)(F)C(F)(F)C(F)(F)C(F)(F)C(F)(F)C(F)(F)C(F)(F)I | inactive |  |
| O=P(O)(O)OCCC(F)(F)C(F)(F)C(F)(F)C(F)(F)C(F)(F)C(F)(F)F | inactive |  |
| O=C(O)C(F)(F)C(F)(F)C(F)(F)C(F)(F)F | inactive |  |
| CC(C)(C)C(=O)CC(=O)C(F)(F)C(F)(F)C(F)(F)F | inactive |  |
| CC(=O)Nc1ccc(N=Nc2cc(C)ccc2O)cc1 | inactive |  |
| CCCCOCCOCCOC(=O)CCCCC(=O)OCCOCCOCCCC | inactive |  |
